Bioassay records as filed in PubChem BioAssay.
PG9 Ab binder – binders of HIV-1 gp120 antibody PG9, primary screen, biochemical, TR-FRET; inhibition, % at 6.7 µM; AID 624416, 2012; HIV-1 gp120 / PG9 antibody interaction; 0.43% of 360,000 active; TR-FRET gp120-PG9 antibody binding; in the data active = inhibition above about 8.5%
EP2 mod – EP2 receptor modulators, cAMP readout, primary screen, cell-based, HTRF cAMP, PGE2 stimulation; Prostaglandin E2 receptor EP2 subtype (Homo sapiens), P43116; EP2-expressing cells, cAMP HTRF FRET, PGE2 co-stimulation; induction, % at 25 µM; 0.83% of 260,000 active; AID 940, 2007;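 active = compounds whose cAMP rise, as percent of the full-agonist control response, exceeds 60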;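 note: rat C6 glioma line stably carrying human EP2 under a CMV promoter; the protocol text gives 20 µM as final concentration; 100% = response of wells given 1 µM PGE2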
Target sequence (P43116 whole entry, looked up): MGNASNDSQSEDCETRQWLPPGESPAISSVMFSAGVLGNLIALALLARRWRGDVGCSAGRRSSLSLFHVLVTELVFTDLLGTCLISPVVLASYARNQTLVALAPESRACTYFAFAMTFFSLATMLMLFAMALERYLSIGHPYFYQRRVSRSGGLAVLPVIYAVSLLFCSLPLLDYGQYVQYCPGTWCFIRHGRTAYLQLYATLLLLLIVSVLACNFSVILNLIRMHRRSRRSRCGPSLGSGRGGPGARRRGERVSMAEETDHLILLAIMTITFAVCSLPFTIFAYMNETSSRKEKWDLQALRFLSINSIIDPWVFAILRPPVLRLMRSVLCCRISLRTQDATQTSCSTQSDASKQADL
Rev-erbA mod – modulators of Rev-erb alpha DNA binding, primary screen, biochemical, FITC-DNA, fluorescence polarization, uHTS. 0.79% of 370,000 active. activity, % at 10 µM. Nuclear receptor subfamily 1 group D member 1 (Homo sapiens), P20393. Rev-erbα–FITC-DNA binding, 90 min;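 active = activity above about 14%, limit read from the data; passing the limit was not always enough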;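 note: 0% = DMSO wells with 35 nM protein and 100% = DMSO wells with 750 nM protein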
PGE2 EP2 inh – human EP2 receptor antagonists, primary screen, TR-FRET cAMP, C6 glioma cells | 0.52% of 260,000 active | inhibition, % at 25 µM | C6 glioma cells expressing human EP2; cells stimulated with saturating PGE2;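 active = percent inhibition above 40 after rounding to a whole number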;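 note: rat C6 glioma host cells with rolipram phosphodiesterase inhibitor present; the protocol text gives 20 µM as final concentration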
SKN-1 block – suppressors of acrylamide-induced Pgst-4::GFP reporter in worms, primary screen, SKN-1 inhibitor project, whole organism, uHTS, GFP/RFP fluorescence ratio, strain VP596; C. elegans VP596 Pgst-4::GFP/RFP ratio, 24 h; inhibition, % at 21.8 µM; 0.49% of 360,000 active;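 active = interference check ratio from 0.5 to 1.5 plus GFP to RFP signal ratio inhibition reaching or exceeding a fixed threshold, cut at about 30% in these data, passing the limit was not always enough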
RAM network inh – inhibitors of the yeast RAM network, primary screen, dse1pr::URA3 reporter, 5-FOA selection. inhibition, % at 50 µM. 1.8% of 190,000 active. S. cerevisiae dse1pr::URA3 reporter, 5-FOA growth OD615, 2 d; analog-sensitive cbk1-as2 kinase mutant strain. AID 868, 2007;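 active = inhibition above a set limit, 3 SD over mean compound inhibition, cut at about 8.4% in these data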;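 note: 0% = DMSO-only wells with no growth and 100% = 10 µM 1-NA-PP1 full growth; inhibition rescues growth on 5-FOA so higher OD means more RAM inhibition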
NR1D1 mod conf – modulators of Rev-erb alpha DNA binding, confirmation, biochemical, FITC-DNA, fluorescence polarization, single point; shares compounds with Rev-erbA mod; 90 min; activation, % at 25 µM; 61% of 3,000 active; AID 1259319, 2017;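 active = activation at or above a set limit, or at least 3 SD above the negative control mean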;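 note: 0% = 35 nM protein with DMSO and 100% = 750 nM protein high control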
RORg counter – modulation of RORgamma DNA binding, dose response, counter-screen for Rev-erb alpha modulator project, biochemical, fluorescence polarization, FITC-DNA | purified RORgamma protein-FITC-DNA binding | IC50, µM | AID 1259320, 2017 | shares compounds with Rev-erbA mod | 8% of 910 active;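 active = Compounds whose fitted half-maximal concentration for disrupting protein-DNA binding is below 10 micromolar; the record names Rev-erb in its text, so the target is in doubt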
Numbers without * were called inactive; i = inactive; / = not tested or not shown. Rows were chosen to be rich in hits. Some 2.9% of all compounds tested hit in one or more screens of this group.

SMILES	PG9 Ab binder	EP2 mod	Rev-erbA mod	PGE2 EP2 inh	SKN-1 block	RAM network inh	NR1D1 mod conf	others
CCc1nnc2sc(-c3ccc(NC(=O)CSc4ccc(Cl)cc4)cc3)nn12	0	/	32*	/	31	/	21*
CCOC(=O)c1cc(-c2cc(OC)c(OC)c(OC)c2)nc2c1c(=O)[nH]c(=O)n2Cc1ccccc1	0	24	23*	18	6	4	9
COC(=O)c1c(C(=O)c2ccc(Br)cc2)n(C)c2ccccc12	4	/	18*	/	-13	/	21*
CC(C)C[C@H](NC(=O)c1[nH]cnc1C(=O)N[C@@H](C)C(=O)OCc1ccccc1)C(=O)OCc1ccccc1	-1	/	6	/	6	/	/
COc1ccc2c(c1)c1nc3n(c(=O)c1n2CC(=O)Nc1cc(C)[nH]n1)CCS3	-1	-21	19*	6	/	2	-1
CCOC(=O)c1ccc(COC(=O)CNC(=O)CNC(=O)Cc2ccccc2)cc1	0	/	0	/	6	/	/
CCn1ncc(Br)c1C(=O)Nc1sc2c(c1C(=O)OC)CCC2	0	/	4	39	2	/	/
COc1ccc(NC(=O)CCCn2c(=S)[nH]c3ccccc3c2=O)cc1	-1	-37	6	8	-6	2	/
COc1ccc(-c2ccc(=O)n(CC(=O)Nc3ccc4c(c3)OCCO4)n2)cc1	1	-51	18*	9	-5	1	11
COC(=O)c1cn(Cc2cccc(C)c2)nn1	0	6	9	6	-10	0	/
COc1ccc(C(=O)NC(=S)Nc2ccc3c(c2)Cc2ccccc2-3)cc1	1	1	24*	22	-3	6	1
Cc1nc(NCCc2ccc(Cl)cc2)c2nnn(Cc3ccccc3)c2n1	-1	/	40*	/	-3	/	35*	RORg counter=i
Cc1ccccc1S(=O)(=O)c1c(C)cc(C)n(C)c1=O	-1	-4	-6	-1	3	1	/
Cc1ccc(Cl)cc1N1CCN(C(=O)C(C)(C)C)CC1	/	-7	/	12	/	/	/
Cn1c2ccccc2c(=O)c2c(=O)n(C3CCCCCC3)c(C3CCCCC3)nc21	-3	11	161*	9	19	1	79*
O=C1C(=O)N(Cc2cccnc2)C(c2cccc([N+](=O)[O-])c2)/C1=C(/O)c1ccc2c(c1)OCO2 (stereo not drawn)	-1	/	-4	/	2	/	/
CN(C)c1ncc(S(=O)(=O)c2ccc(Cl)cc2)c(-c2ccc(Cl)cc2Cl)n1	-1	36	6	/	-13	7	/
O=C(CSc1nnc(-c2cccs2)n1-c1ccccc1)Nc1ccccc1	54*	20	112*	35	21	3	92*
Cc1nn(C)c(C)c1NC(=O)CSc1nc(-c2ccccc2Cl)nc2c1cnn2-c1ccccc1	3	-46	102*	8	-18	3	92*	RORg counter=6.8*
COc1ccccc1CNC(=O)c1c(O)c2cc(OC)c(OC)cc2[nH]c1=O	0	15	28*	13	-27	0	19*
CC1=C(C(=O)OCC2CCCO2)C(c2cccc(C(F)(F)F)c2)C2=C(CC(c3ccco3)CC2=O)N1 (stereo not drawn)	0	-7	3	8	-6	2	/
CCC(C)(C)NC(=O)CN(C(=O)c1snc(C(N)=O)c1N)c1cccc(C(F)(F)F)c1	/	-49	/	13	/	/	/
O=C(CSc1nc(C2CC2)nc2ccccc12)Nc1ccccc1Cl	0	/	21*	/	-10	/	12
Cc1ccc(-c2c(C)sc(=NC(=O)c3ccco3)n2C)cc1	1	20	37*	5	13	3	16*
CCn1c2ccccc2c2cc(CNCC3CCCO3)ccc21 (stereo not drawn)	/	-104	/	10	/	/	/
SMILES	PG9 Ab binder	EP2 mod	Rev-erbA mod	PGE2 EP2 inh	SKN-1 block	RAM network inh	NR1D1 mod conf	others
FC(F)(F)c1ccc(N2CCN(c3ncnc4c3nnn4Cc3ccccc3)CC2)nc1	0	35	21*	9	1	3	3
CCCCNS(=O)(=O)c1ccc2nc(SCC(=O)Nc3cccc(F)c3)[nH]c2c1	-1	-14	0	10	4	0	/
Cc1cc(C)c2c(C)c(C(=O)NCc3ccc(S(N)(=O)=O)cc3)oc2c1	8	10	28*	8	6	2	20*
NC(=O)COC(=O)c1ccc(Cl)c(S(=O)(=O)N(Cc2ccccc2)c2ccc(Cl)cc2)c1	-1	22	1	8	4	7	/
CCc1ncc(CN(Cc2cc(OC)ccc2OC)CC2CCCO2)cn1 (stereo not drawn)	/	16	/	4	/	/	/
CSc1nc2cc(C)nn2c(-c2ccccc2Cl)c1C#N	-1	42	42*	13	-4	/	15
Cc1nc(NC(=O)c2ccc(Cl)cc2)sc1Cc1ccc2c(c1)OCO2	1	-37	30*	9	9	7	6
Cc1onc(C(=O)NC(C)(C)CN2CCCC(C)C2)c1Cn1cccn1 (stereo not drawn)	/	-4	/	4	/	/	/
CN(C(=O)C1CCCC1)c1nc2c(s1)CCc1occc1-2	/	-11	/	/	/	/	/
O=C(OC[C@H]1O[C@H](OC(=O)c2cc(O)c(O)c(OC(=O)c3cc(O)c(O)c(O)c3)c2)[C@H](OC(=O)c2cc(O)c(O)c(OC(=O)c3cc(O)c(O)c(O)c3)c2)[C@@H](OC(=O)c2cc(O)c(O)c(OC(=O)c3cc(O)c(O)c(O)c3)c2)[C@@H]1OC(=O)c1cc(O)c(O)c(OC(=O)c2cc(O)c(O)c(O)c2)c1)c1cc(O)c(O)c(OC(=O)c2cc(O)c(O)c(O)c2)c1	/	23	/	12	/	/	/
CCCc1cc2c(=O)c(-c3nc4ccccc4s3)c(COCC(=O)O)oc2cc1O	0	4	30*	5	10	2	18
CCn1c(SCC(=O)NC2CCCC2)nnc1-c1ccc(OC)cc1	/	3	/	4	/	/	/
Cc1ccc(C)c(OCCC(=O)NCCc2ccc(Cl)cc2)c1	4	/	23*	/	9	/	27*
COc1ccc2oc(=O)c(-c3nnc(N)s3)cc2c1	-3	-18	0	5	8	1	/
CCOC(=O)c1sc(NC(=S)NC(=O)c2ccccc2)nc1C	0	-28	20*	9	6	2	0
COc1ccc2nc(SCC(=O)NC3CCCCC3C)c(C#N)cc2c1 (stereo not drawn)	/	-32	/	12	/	/	/
Cc1ccc2nc(-c3ccc(NC(=O)CSc4nnc(Cc5cccs5)n4C)cc3)sc2c1	/	/	43*	/	/	/	25*
Cc1cccc2cc(C(c3nnnn3Cc3ccccc3)N3CCCc4ccccc43)c(=O)[nH]c12 (stereo not drawn)	6	15	3	4	-20	6	/
O=C(NCc1ccccc1)C(c1cccc2ccccc12)n1c(=O)c(-c2ccccc2)nc2ccccc21 (stereo not drawn)	-1	/	24*	/	15	/	46*	RORg counter=i
C(=N\N1CCN(C2c3ccccc3-c3ccccc32)CC1)/c1ccccn1	-2	22	-3	9	-19	2	/
